Data on 96 molecules can be found in PubChem BioAssay AID1066 (SRMLSC, 2008).

Molecules are shown by their SMILES. Among all 190,000 compounds or so, about 790 (0.42%) were called active. This is one part of a sample in which actives are shown more often than they occur. Unmarked numbers belong to inactive results.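 The calls were made as follows: active = inhibition above a set limit, the median over all tested compounds plus 3 SD (cut at about 9.5% in these data); inconclusive = no clear call, values can overlap the other calls; inactive = the rest.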

The test system of this test is HMG-CoA reductase (Enterococcus faecalis, mvaE). In words: inhibitors of E. faecalis class II HMGR, primary screen, biochemical, Enterococcus faecalis (AID 1066).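 Also: enzyme runs in reverse so mevalonate oxidation gives rising NADPH absorbance; 0% = complete reaction with DMSO and 100% = background rate lacking mevalonate.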 As to conditions: purified E. faecalis HMGR, NADPH absorbance 340 nm kinetic; at 10 µM; stronger effect = higher value.
Regarding `O=C1Nc2ccc([N+](=O)[O-])cc2C1=Nc1cccc(CO)c1`, the inhibition was -7.75%.

`Cc1cc(C(=O)N/N=C/c2cc([N+](=O)[O-])cc(C)c2O)n[nH]1`: the inhibition was 1.28%.

As for `Cc1cccc(-c2nc3ccccc3c(=O)n2NC(=O)Cc2ccc(Cl)cc2)c1`, the inhibition was 2.94%.

As for `Cc1nn(CCOc2ccc(Br)cc2)c(C)c1[N+](=O)[O-]`, the inhibition is -5.05%.

`CC(=O)NS(=O)(=O)c1ccc(NC(=O)/C=C/c2ccccc2Cl)cc1`: the inhibition was 4.83%.

As for `CC(NC(=O)CSc1nc2c(cc1C#N)CN(C)CC2)c1ccccc1` (stereo unspecified), the inhibition is -4.51%.

Regarding `COc1cc(/C=N/NC(=O)c2cc(C)n(-c3ccc(F)cc3)c2C)cc(OC)c1O`, the inhibition was 3.01%.

Turning to `O=C(CCN1C(=O)c2ccccc2C1=O)NNC(=O)c1ccc(Cl)cc1Cl`, the inhibition is -5.06%.

Turning to `O=Cc1ccc(Oc2cccc(C(F)(F)F)c2)nc1`, the inhibition is -2.83%.

In the case of `COC(=O)c1cc(NC(=O)c2nn(C)c(=O)c3ccccc23)cc(C(=O)OC)c1`, the inhibition was -0.04%.

Regarding `Cc1ncc([N+](=O)[O-])n1CCOC(=O)c1ccc(Br)cc1`, the inhibition was 10% (active).

With `COc1ccc(C(=O)Nc2ccccc2C(=O)N/N=C/c2ccccc2OC)cc1`, the inhibition is -0.76%.

Turning to `CCOC(=O)Cc1csc(NC(=O)Nc2ccccc2)n1`, the inhibition is 12.1% (active).

Consider `Cc1ccc(C(=O)NCC(=O)O)s1`, for which the inhibition is -1%.

In the case of `Cc1cccc(C(=O)NCCCN2CCCC2=O)c1`, the inhibition is -2.71%.

Turning to `CCCCc1ccc(NC(=S)NCCCN2CCOCC2)cc1`, the inhibition was 9.74% (active).

For the molecule `CC(=O)Nc1ccc(C(=O)CSc2nnc(Cc3ccccc3)o2)cc1`, the inhibition was 20.1% (active).

Take `CN(CC(=O)Nc1ccccc1[N+](=O)[O-])Cc1ccc(Br)cc1`: the inhibition is -2.46%.

In the case of `CC1=NN(C(=O)c2ccc(Br)cc2)C(O)(c2ccccc2)C1` (stereo unspecified), the inhibition was 3.11%.

In the case of `Cc1cccc(-c2ncc(CN3CCC(CO)(CCCc4ccccc4)CC3)cn2)c1`, the inhibition is 3.07%.

On to `Cc1[nH]c2ccccc2c1/C=C(/C#N)C(=O)NC(C)C`, for which the inhibition was -0.57%.

For the molecule `Cc1ccc(CSc2nc3[nH]ncc3c(=O)[nH]2)cc1`, the inhibition is -1.81%.

On to `COc1cccc(C2SCC(=O)N2c2cccc(C)c2)c1OC` (stereo unspecified), for which the inhibition is -2.05%.

`CCN(C(=O)COc1cccnc1[N+](=O)[O-])C1CCS(=O)(=O)C1` (stereo unspecified): the inhibition is 1.64%.

Take `O=C(/C=C/c1ccccc1Cl)Nc1ccc(S(=O)(=O)Nc2ncccn2)cc1`: the inhibition was 9.55% (active).

For `CCOc1ccc(NC(=O)N2CCN(CC)CC2)cc1`, the inhibition was -2.53%.

For the molecule `O=C(Oc1cccc(NC2=NS(=O)(=O)c3ccccc32)c1)c1ccncc1`, the inhibition was 13.3% (active).

For the molecule `CCc1cccc(C)c1NC(=O)COC(=O)Cc1ccsc1`, the inhibition is 0.78%.

As to `CC(O)c1cccc(NC(=O)Cc2cccc3ccccc23)c1` (stereo unspecified), the inhibition was -6.15%.

Take `CSCCC(Nc1ccc(S(=O)(=O)N2CCOCC2)cc1[N+](=O)[O-])C(=O)OCC(=O)N(C(C)C)C(C)C` (stereo unspecified): the inhibition was -4.18%.

For `CCOC(=O)C1CCCN(C(=O)c2cccc(S(=O)(=O)N3CCOCC3)c2)C1` (stereo unspecified), the inhibition is 2.45%.

For the molecule `COc1ccc(-c2cc(-c3ccc(N)cc3)nc(N)c2C#N)cc1OC`, the inhibition is 11.6% (active).

For `CC(C)CC(CC(C)C)=NNC(=O)c1ccc(CSc2nncn2C)cc1`, the inhibition was 1.23%.

With `Cc1nn(CC(=O)Nc2ccc3c(c2)OCO3)c(C)c1[N+](=O)[O-]`, the inhibition was -8.05%.

Take `C/C(=N/NC(=O)c1ccc(NC(=O)c2ccc(F)cc2)cc1)c1ccccc1`: the inhibition was -3.05%.

With `O=C(N/N=C/c1ccco1)c1ccc(C(=O)N/N=C/c2ccco2)o1`, the inhibition is 3.83%.

In the case of `CCOC(=O)N1CCN(CC(=O)Nc2ccc(F)cc2)CC1`, the inhibition was -2.98%.

Regarding `CCN=C1S/C(=C\c2cc(Br)ccc2OCC(=O)OCC)C(=O)N1CC`, the inhibition is -2.47%.

As for `Cc1ccc(CN2CCN(Cc3cccc(C)n3)CC2CCO)cc1` (stereo unspecified), the inhibition is -2.73%.

On to `C[C@@H](O)c1nc2ccccc2n1N`, for which the inhibition was 0.29%.

Consider `O=C(CCc1ccccc1)Nc1ccc(NC(=O)C2CCCCC2)nc1`, for which the inhibition is -5.74%.

Regarding `CCOC(=O)CC(NC(=O)C1c2ccccc2Oc2ccccc21)c1ccc(C)cc1` (stereo unspecified), the inhibition was -0.18%.

Consider `COc1ccc(F)cc1C(=O)C1CCCN(C(=O)CCc2ccccn2)C1` (stereo unspecified), for which the inhibition is -4.06%.

As to `COc1ccc(C(=O)NC2CCN(C(=S)NCCc3ccccc3)CC2)cc1`, the inhibition is 16.3% (active).

As for `N=C1C(c2nc3ccccc3[nH]2)=C(O)CN1NC(=O)c1c[nH]c2ccccc12`, the inhibition is 1.51%.

Regarding `CCOc1ccc(Nc2nc(Cc3nnc(SCC(=O)c4ccc(C)cc4)o3)cs2)cc1`, the inhibition is -4.07%.

As for `COc1cc(NS(=O)(=O)c2ccc(NC(=O)CN3C(=O)c4ccccc4C3=O)cc2)ncn1`, the inhibition is -9.27%.

Consider `O=C(CCc1[nH]c2ccccc2c1Sc1ccccc1)N(CCO)CCO`, for which the inhibition was -1.48%.

For the molecule `COc1cc(/C=C2/C(=O)ON=C2C)ccc1OCc1ccccc1F`, the inhibition is -4.22%.

On to `CC(CCn1cccn1)NC(=O)CCc1nnc(CCc2ccccc2)o1` (stereo unspecified), for which the inhibition was -1.69%.

On to `CN1C(=O)/C(=C/c2ccc(C(=O)NC3CCCC3)cc2)Oc2ccccc21`, for which the inhibition was -13.4%.

Regarding `Cc1nc2sc3c(c2c(=O)n1NC(=O)CCl)CCCC3`, the inhibition is -4.51%.

Consider `COC(=O)c1ccc(/C=N/N2C(C)CCCC2C)cc1` (stereo unspecified), for which the inhibition is -1.41%.

On to `Cc1noc(/C=C/c2ccco2)c1S(=O)(=O)N1CCC(C(=O)Nc2ccc(Cl)cn2)CC1`, for which the inhibition was 0.34%.

For `COc1ccc(-n2c(O)c(C=NCC(c3ccco3)N3CCCC3)c3ccccc3c2=O)cc1OC` (stereo unspecified), the inhibition is 3.15%.

With `CC(OC(=O)CCc1nc(=O)c2ccccc2n1C)C(=O)NCc1ccc2c(c1)OCO2` (stereo unspecified), the inhibition is 2.38%.

`CC1(C)OC(=O)C(=CNC(CO)C(=O)O)C(=O)O1` (stereo unspecified): the inhibition was -0.06%.

In the case of `CC1CC(=S)Nc2ccccc2N1Cc1ccccc1` (stereo unspecified), the inhibition was -4.09%.

`COc1ccc(CC2(CO)CCN(Cc3cnn(C)c3)CC2)cc1`: the inhibition was 1.94%.

As for `CCCOCC(O)CC(CC)C(=O)NNC(=S)Nc1ccccc1` (stereo unspecified), the inhibition is -0.14%.

With `COCCN(C(=O)C(C)C)c1nnc(-c2ccc(C(C)(C)C)cc2)s1`, the inhibition is -2.5%.

For the molecule `CCOC(=O)CCCNC(=O)COC(=O)c1cc(Br)c(Br)s1`, the inhibition is 6.54%.

In the case of `CCCC(=O)Nc1cccc(NC(=S)NC(=O)C(C)Oc2ccc(Cl)cc2Cl)c1` (stereo unspecified), the inhibition was -6.26%.

Turning to `COCc1c(N)c(C)nc(Cl)c1C#N`, the inhibition is -1.22%.

For the molecule `COc1cc(NC(=S)N2CCCC(C)C2)cc(OC)c1OC` (stereo unspecified), the inhibition was 0.35%.

Regarding `CS(=O)(=O)N(Cc1ccccc1)c1ccc(C(=O)NN=C2CCCCCC2)cc1`, the inhibition was -2.77%.

Regarding `Cc1ccc(NC(=O)Nc2cccc(C(F)(F)F)c2)nc1`, the inhibition was -0.23%.

Consider `O=C(Oc1ccccc1)c1ccc2nccnc2c1`, for which the inhibition was -2.55%.

`CCOc1ccccc1N1CCN(C(=S)Nc2ccc(S(N)(=O)=O)cc2)CC1`: the inhibition was -3.56%.

For `O=C(COC(=O)CNS(=O)(=O)c1ccccc1)NC12CC3CC(CC(C3)C1)C2`, the inhibition is -0.89%.

For `CCC(=O)Nc1sc(C(=O)Nc2ccccc2)c(C)c1C(=O)OC`, the inhibition was 13% (active).

As to `CCCOc1ccc(N2C(=O)CC(N(CCc3ccc(S(N)(=O)=O)cc3)C(C)=O)C2=O)cc1` (stereo unspecified), the inhibition was -5%.

On to `N#C/C(=C1\CCCN1)c1nc(-c2ccccc2)cs1`, for which the inhibition is -5.6%.

As to `CCc1ccc(C(=O)OCC(=O)NCC(F)(F)F)cc1`, the inhibition was -8.47%.

As for `CN(C)/C=C(/C(=O)c1ccc(Cl)cc1)S(=O)(=O)c1ccccc1`, the inhibition was -1.53%.

`CCOC(=O)CNC(=O)N1c2ccccc2Sc2ccccc21`: the inhibition is 10.8% (active).

Regarding `O=C(COC(=O)c1ccco1)NCc1ccc(Cl)cc1`, the inhibition is -3.08%.

For `O=C1c2ccccc2NC(c2ccccn2)N1NS(=O)(=O)c1ccccc1` (stereo unspecified), the inhibition was -5.78%.

On to `Cc1[nH][nH]c(=O)c1C(c1ccc(-c2ccc(Cl)cc2)o1)c1c(C)[nH][nH]c1=O`, for which the inhibition was 11.6% (active).

For the molecule `Cc1ccc(NC(=S)NCCN2CCOCC2)cc1`, the inhibition was -1.8%.

As for `Cc1cccc(-n2cc(CN3CCN(C(=O)c4ncn[nH]4)CC3)c(-c3cccc(F)c3)n2)c1`, the inhibition is -4.4%.

In the case of `CC1CCCCC1NC(=O)COC(=O)Cc1ccc(Br)cc1` (stereo unspecified), the inhibition is -8.55%.

Regarding `CCN(CC)CCNc1nc(-c2ccc(OC(F)F)cc2)c(C)s1`, the inhibition was -4.92%.

Regarding `COC(=O)c1ccccc1NS(=O)(=O)c1ccc2[nH]c(=O)[nH]c2c1`, the inhibition was -1.55%.

Consider `C/C=C/C=C/C(=O)OCC(=O)Nc1ccc(Cl)cc1`, for which the inhibition was -6.31%.

Regarding `COc1ccccc1CC(NC(C)=O)C(=O)NC1CCN(C(=O)Nc2ccccc2Cl)CC1` (stereo unspecified), the inhibition is -1.31%.

For the molecule `O=C(O)C1CCCN1S(=O)(=O)c1ccc2c(c1)CCC2` (stereo unspecified), the inhibition is 0.94%.

As to `COC(=O)c1c(NC(C)=O)sc(C(=O)Nc2ccccc2OC)c1C`, the inhibition is -2.99%.

On to `CCN(C(=O)CSc1nnc2ccccn12)C1CCS(=O)(=O)C1` (stereo unspecified), for which the inhibition is -6.19%.

In the case of `N#CC(=C1CCCC1)c1nc(-c2ccc(Cl)cc2)cs1`, the inhibition is 25.7% (active).

Take `CCOC(=O)C1(O)CC(C)=NN1C(=O)c1cccc(Br)c1` (stereo unspecified): the inhibition was 16.5% (active).

Regarding `CN(Cc1ccccn1)Cc1nc(-c2ccc(Cl)cc2)no1`, the inhibition is -4.55%.

On to `COc1cc(/C=N/n2c(C)n[nH]c2=S)ccc1OCc1ccccc1`, for which the inhibition was 5.27%.

Regarding `CC(=O)Nc1ccc(NC(=O)C(C)n2c3ccccc3c3nc(=O)cc(C)n32)cc1` (stereo unspecified), the inhibition was 3.72%.

For the molecule `CCSc1nc(-c2ccc(OC)cc2)cc(-c2ccc(OC)cc2)c1C#N`, the inhibition is -8.44%.

In the case of `CCOC(=O)c1[nH]cnc1C(=O)Nc1ccccc1C`, the inhibition is -0.64%.

Usually inhibition stands for the relative decrease from the control value, in per cent.
